KB-3-1 cytotox: kills parental KB-3-1 adenocarcinoma cells; KB-3-1 viability, CellTiter-Glo ATP luminescence, 72 h; Potency, µM (top dose mostly 46.1 µM), actives largely listed as cytotoxic; 1.4% of 400,000 active; AID 1347075; note: % is set by controls: 0 for no effect and ±100 for the full control effect; nearly all actives have a fitted effect of over 60% in size
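Cytotoxicity in the drug-sensitive parental line KB-3-1 was scored as loss of CellTiter-Glo luminescence following 72 h incubation with compound. Values come from curve fitting of normalized concentration-response data.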
SW480 rereplic: induces DNA re-replication in SW480 colon adenocarcinoma cells. SW480 DNA re-replication, Hoechst DNA content imaging, 48 h. Potency, µM (top dose mostly 46.1 µM), without a hit: at the highest dose re-replication activation, usual class: activators. 1.8% of 340,000 active. AID 624297; note: % of control where 0% means no effect; nearly all actives have a fitted effect of over 55% in size
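Readout is total intensity of Hoechst-stained nuclei, excited at 405 nm and collected at 500-530 nm. Compound treatment lasted 48 hr at 37 C in 5% CO2 before staining.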
MCF10A rereplic: DNA re-replication induction in MCF 10a cells | MCF 10A DNA re-replication, Hoechst nuclear intensity, 48 h | Potency, µM (series often up to 46.1 µM), for the others: top-dose activity, positive = re-replication, usual class: activators | 2.9% of 350,000 active; note: % of control where 0% means no effect; nearly all actives have a fitted effect of over 50% in size
KB-V1 cytotox: KB-V1 MDR subline cytotoxicity. KB-V1 MDR cells viability, CellTiter-Glo, 72 h. Potency, µM (series often up to 46.1 µM), most hits filed as cytotoxic. 3.4% of 400,000 active; note: % is set by controls: 0 for no effect and ±100 for the full control effect; nearly all actives have a fitted effect of over 60% in size
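KB-V1 cells (P-gp-expressing MDR subline of KB-3-1) in phenol-red-free DMEM with 10% FBS were exposed to library compounds over a concentration series for 72 h at 37 degrees C. Viability read by CellTiter-Glo luminescence; concentration-effect curves fitted after normalization.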
PINK1 modulator: changes PINK1 expression | AID 624263 | 0.2% of 410,000 active | Potency, µM (series often up to 76.6 µM), without a hit: at the top dose activation (PINK1 increase), actives largely listed as activators | PINK1 immunofluorescence, high-content cytometry, 24 h; active = well fitted activation curve with a large enough effect; inconclusive = small, poorly fitted or top-dose-only effect; cell line not stated here; note: % of control where 0% means no effect; nearly all actives have a fitted effect of over 65% in size
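Fluorescence from anti-PINK1 antibody, together with nuclear and cell stains, was scanned on a laser-scanning cytometer. Before staining, stable-line cells were incubated 24 hours with compounds at 5 concentrations; primary antibody 12 h at 10 degrees C.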
12-LOX inh: ALOX12 (human) lipoxygenase inhibition. Potency, µM (titrated, usually from 108 µM), for the others: at the top dose activity change, negative = inhibition, actives largely listed as inhibitors. 1.1% of 580,000 active. P18054. purified 12hLO, xylenol orange hydroperoxide absorbance; note: % is set by controls: 0 for no effect and ±100 for the full control effect
Target sequence (P18054 whole entry, looked up): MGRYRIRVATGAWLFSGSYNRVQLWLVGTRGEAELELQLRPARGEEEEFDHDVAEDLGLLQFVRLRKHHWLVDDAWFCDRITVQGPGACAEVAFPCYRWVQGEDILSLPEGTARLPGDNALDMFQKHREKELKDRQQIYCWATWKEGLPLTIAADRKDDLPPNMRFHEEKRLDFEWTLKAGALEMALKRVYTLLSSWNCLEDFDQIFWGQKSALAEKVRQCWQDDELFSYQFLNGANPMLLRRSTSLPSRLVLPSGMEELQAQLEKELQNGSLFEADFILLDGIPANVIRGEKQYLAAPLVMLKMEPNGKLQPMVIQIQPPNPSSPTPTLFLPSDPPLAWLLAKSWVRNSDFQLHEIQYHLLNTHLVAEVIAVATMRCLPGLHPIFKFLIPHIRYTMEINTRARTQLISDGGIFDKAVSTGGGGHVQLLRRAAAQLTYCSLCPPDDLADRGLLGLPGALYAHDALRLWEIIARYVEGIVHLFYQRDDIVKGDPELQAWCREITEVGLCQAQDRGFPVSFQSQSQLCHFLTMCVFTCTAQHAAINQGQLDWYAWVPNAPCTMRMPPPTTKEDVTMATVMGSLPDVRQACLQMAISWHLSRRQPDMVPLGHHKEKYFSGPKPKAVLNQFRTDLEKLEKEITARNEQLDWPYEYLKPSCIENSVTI
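Purified human 12hLO (150 nM final) in 25 mM Hepes, 0.01% Triton X-100, pH 7.0 was preincubated 15 min at room temperature with compound. Then 40 uM arachidonic acid was added, 30 min. Hydroperoxide was read by Fe-XO absorbance ratio 573/405 nm.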
Starred values were filed as active, the others as inactive; i = inactive; ? = inconclusive; . = not tested or not shown; [ ] = another dose, or the depositor's remark. Hits are enriched below; roughly 5.8% of the tested compounds scored in any of these assays. Unless noted, calls come from the whole dose curve; as a rule, active = well fitted curve in the direction sought with a large enough effect; inconclusive = small, poorly fitted or top-dose-only effect, or another doubt; inactive = no such curve, though single readings can be large; an effect the other way counts as inactive or inconclusive. Potency is the fitted concentration of half-maximal effect.

SMILES | KB-3-1 cytotox | SW480 rereplic | MCF10A rereplic | KB-V1 cytotox | PINK1 modulator | 12-LOX inh
O=[N+]([O-])c1ccc(C(O)CN=Cc2ccc(O)cc2O)cc1 (configuration not stated) | i | 10% | 16µM* | i | 23% | ?
Clc1ccc(N/N=C/c2ccncc2)cc1Cl | i | -5% | 6% | ? | -1% | ?
NC(N)=N/N=C/c1ccc(OCc2ccccc2)c(OCc2ccccc2)c1 | ? | 21% | 12µM* | i | -4% | ?
O=C(NCCC1CCCCN1S(=O)(=O)c1cccs1)C(=O)NCc1ccccc1 (configuration not stated) | ? | ? | ? | 15µM* | 4% | -28%
Cc1ccc(-c2nn(-c3ccccc3)cc2/C=C(\C#N)C(=O)NCc2ccccc2)cc1 | i | 1% | 4% | i | 8% | -1%
Cc1n(Cc2ccccc2)c2ccccc2[n+]1Cc1ccccc1 | 6.5µM* | 1% | 16% | i | 2% | -22%
Cc1ccc(C(NC(c2ccccc2)c2ccccc2)C(=O)O)cc1 (configuration not stated) | . | . | . | . | . | 9%
COc1cccc(/C=C/C(=O)NNC(=O)CCN2CCN(Cc3ccccc3)CC2)c1 | 23µM* | 3.7µM* | ? | i | 4% | 7%
Cc1ccc(-c2nn3c(C)nnc3s2)cc1NC(=O)c1ccc(-c2cccc(Cl)c2)o1 | ? | ? | ? | ? | -1% | 0%
O=C(Nc1cccc(F)c1)N1CCC(Oc2ncccc2C(=O)N2CCCCC2)C1 (configuration not stated) | . | . | . | . | . | 7%
CCSc1nc2c(c(=O)n(C)c(=O)n2C)n1Cc1ccc(Cl)cc1 | i | -10% | 5% | 13µM* | 1% | 0%
Cc1ccc(-c2nn3c(N4CCCCC4)cc(C)nc3c2C)cc1 | . | . | . | . | . | -3%
CCOC(=O)N1CCN(C(=O)c2ccc(CNS(=O)(=O)c3ccc(OC)cc3)cc2)CC1 | i | 1% | 14% | i | -1% | 5%
O=C(NC1CCCCC1)C1CCN(S(=O)(=O)N2CCCCCC2)CC1 | i | 1% | 0% | 16µM* | 3%[38.3 µM] | 0%
c1cncc(CNc2ncncc2-c2cccnc2)c1 | . | . | . | . | 2% | ?
CCc1nc(NCc2ccccn2)c2oc3ccccc3c2n1 | ? | 8% | 20% | ? | 1% | ?
COc1ccc(OC)c(Nc2nc(N)nc(CSc3nnc(N)s3)n2)c1 | i | -9% | -10% | i | -8%[38.3 µM] | 0%
CC1CN(C(=O)COc2cc3oc(=O)cc(-c4ccccc4)c3cc2Cl)CCO1 (configuration not stated) | . | . | . | . | . | -6%
CCOC(=O)C1CCN(C(=O)c2ccccc2)C(CC)C1=O (configuration not stated) | i | -5% | 3% | 21µM* | -3% | -13%
O=C(CCCSc1nc(-c2ccco2)cc(C(F)(F)F)n1)Nc1ccc2c(c1)OCO2 | i | 2% | -2% | i | -3% | 56%
Oc1ccc(C2C(c3ccccc3)=NN=C(c3ccccc3F)N2O)c(O)c1 (configuration not stated) | i | 55% | 10% | i | 1% | -27%
CC(C)NS(=O)(=O)c1ccc(Cl)c(C(=O)NCc2ccc(-c3nc4ccccc4s3)o2)c1 | . | . | . | . | . | 16µM*
O=Nc1c(O)[nH]c2c(F)cccc12 | i | -72% | 15% | i | 3% | -12%
COc1cccc(N2CCN(Cc3nc(N)nc(Nc4ccccc4)n3)CC2)c1 | i | 11% | 12% | i | 4% | 0%
N#CC(C(=O)/C=C/c1ccccc1)c1ccc(C(F)(F)F)cn1 (configuration not stated) | . | . | . | . | . | 39%
SMILES | KB-3-1 cytotox | SW480 rereplic | MCF10A rereplic | KB-V1 cytotox | PINK1 modulator | 12-LOX inh
CCCC(=O)Nc1cccc(NC(=O)c2ccc(C)c([N+](=O)[O-])c2)c1 | i | 2% | -4% | i | 3%[38.3 µM] | -20%
Nc1nc(CN2CCN(C(=O)c3ccc(F)cc3)CC2)nc2ccccc12 | . | . | . | . | . | 91%
Cc1onc(C(=O)Nc2cccc(C(F)(F)F)c2)c1[N+](=O)[O-] | i | 13% | ? | i | 0% | -10%
O=C(CN1CCCCC1)N1CCc2ccccc21 | i | -2% | -9% | i | -1% | ?
Cc1ccc2nc(-c3ccc(N)cc3)sc2c1 | ? | 13% | 21% | i | 2% | 0%
COc1ccc(C(O)P(=O)(OCC(C)C)OCC(C)C)c(OC)c1 (configuration not stated) | i | -3% | -2% | 16µM* | 0% | -1%
COc1cc2c(cc1OC)-c1nc3ccccc3c(=O)n1C(C)(C)C2 | i | -2% | -6% | 9.2µM* | 2%[38.3 µM] | 18%
CCOC(=O)N1CCN(C(=O)C2CCCN(S(=O)(=O)c3ccc(F)cc3)C2)CC1 (configuration not stated) | i | -10% | -3% | i | 0% | 6%
CC(C)(C)NC(=O)CN(Cc1cccs1)C(=O)CN1C(=O)C(=O)c2ccccc21 | i | ? | 2.1µM* | i | 2% | -10%
Cc1cccc(C(C)C)c1NC(=O)C(Sc1ccccc1)c1ccccc1 (configuration not stated) | . | . | . | . | . | 20%
CC(C)(C)c1ccc(C(=O)CC(Sc2ccc(Cl)cc2)C(=O)O)cc1 (configuration not stated) | ? | ? | 23µM* | ? | -2% | ?
O=[N+]([O-])c1cc(/C=N/n2cnnc2)ccc1N1CCCC1 | i | -169% | 0% | 2.6µM* | -1% | -1%
N#Cc1cc2c([nH]c1=S)CCCCCC2 | i | 5% | 2% | i | . | 16µM*
Cc1ccc(OCCN2CCCC2)cc1 | i | 15µM* | ? | i | 1% | -14%
CCCCCCCCCC[n+]1cccc2c3ccccc3ccc21 | 1.2µM* | 21% | 31% | i | ? | -20%
CCCC(=O)N1c2ccccc2C(=C2SC(C(=O)OC)=C(C(=O)OC)S2)C(=S)C1(C)C | ? | 3%[9.22 µM] | -3% | ? | 0% | 22µM*
CCNC(=S)N1CCN(c2ccc([N+](=O)[O-])cc2)CC1 | i | -6% | 3% | i | -2% | ?
CCNC(=S)N/N=C/c1cccc(C)c1 | i | 1% | -1% | i | 1% | ?
COc1cc(-c2noc(C)c2-c2ccc(N(C)C)nc2)cc(OC)c1OC | 0.0065µM* | 0.29µM* | ? | 0.21µM* | 6% | 14%
CCOC(=O)N1CCN(CC(=O)N2c3ccccc3CCc3ccccc32)CC1 | i | -11% | -1% | i | 0% | -20%
OC[C@H]1O[C@@H](c2nc(-c3ccccc3Br)no2)[C@H](O)[C@@H]1O | 7.3µM* | . | . | ? | 1% | 9%
CCOc1cccc2cc(C(=O)N3CCN(C/C=C/c4ccccc4)CC3)c(=O)oc12 | i | 1% | 1% | 8.2µM* | -1%[38.3 µM] | -12%
